“And” between values parts separate entries of the source, which are not always exact repeats. Equal entries are not always repeated. Some compounds were tested as several samples or in several runs, with calls that do not always agree. The source made the active and inactive calls. Rule for the calls: active = hit-call score of the fitted dose curve at least 0.9, where 1 is the maximum; inactive = score below 0.9.

Assay [1] is described as follows: BSK_CASM3C_SRB: Viability Assessment in the BioMAP Diversity Plus: CASM3C Assay (AID 2283050).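 Note: cells exposed to compound for 24 h.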 To be noted: primary human coronary artery smooth muscle cells.
Read-out in assay [2]: Thrombomodulin, THBD (gene 7056)
Briefly: BSK_CASM3C_Thrombomodulin: BioMAP Diversity Plus: CASM3C Assay for Thrombomodulin Biomarker Activity (AID 2283051).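 Note: thrombomodulin protein level measured by ELISA 24 h after dosing.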 The note with it: primary human coronary artery smooth muscle cells; actives raise or lower the signal.

Read-out in assay [3]: Tissue Factor, F3 (gene 2152)
In words: BSK_CASM3C_TissueFactor: BioMAP Diversity Plus: CASM3C Assay for Tissue Factor Biomarker Activity (AID 2283052).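 Note: cell surface tissue factor protein level read by ELISA.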 To be noted: primary human coronary artery smooth muscle cells; actives raise or lower the signal.

Read-out in assay [4]: Interferon-gamma inducible Protein 10 (IP10), CXCL10 (gene 3627)
Briefly: BSK_hDFCGF_IP10: BioMAP Diversity Plus: hDFCGF Assay for Interferon-gamma inducible Protein 10 (IP10) Biomarker Activity (AID 2283053). The note with it: primary human foreskin fibroblasts; actives raise or lower the signal. A digest of the protocol:
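Primary human foreskin fibroblasts exposed to chemicals for 24 h. IP-10 measured by ELISA; changes fitted bidirectionally against DMSO baseline.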

Read-out in assay [5]: Urokinase-type plasminogen activator receptor (uPAR), PLAUR (gene 5329)
Briefly: BSK_CASM3C_uPAR: BioMAP Diversity Plus: CASM3C Assay for Urokinase-type plasminogen activator receptor (uPAR) Biomarker Activity (AID 2283054).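 Note: cell-surface uPAR protein level quantified by ELISA.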 The note with it: primary human coronary artery smooth muscle cells; actives raise or lower the signal.

Read-out in assay [6]: Vascular cell adhesion molecule 1 (VCAM1), VCAM1 (gene 7412)
Briefly: BSK_CASM3C_VCAM1: BioMAP Diversity Plus: CASM3C Assay for Vascular cell adhesion molecule 1 (VCAM1) Biomarker Activity (AID 2283055).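 Note: VCAM-1 protein level quantified by ELISA on the cells.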 The note with it: primary human coronary artery smooth muscle cells; actives raise or lower the signal.

Read-out in assay [7]: Collagen III, COL3A1 (gene 1281)
Briefly: BSK_hDFCGF_CollagenIII: BioMAP Diversity Plus: hDFCGF Assay for Collagen III Biomarker Activity (AID 2283056). To be noted: primary human foreskin fibroblasts; actives raise or lower the signal. The procedure, abridged:
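ELISA readout of Collagen III in human dermal (foreskin) fibroblasts, taken 24 h post-treatment. Gain or loss relative to DMSO vehicle fitted in both directions.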

Read-out in assay [8]: Epidermal growth factor receptor (EGFR), EGFR (gene 1956)
In words: BSK_hDFCGF_EGFR: BioMAP Diversity Plus: hDFCGF Assay for Epidermal growth factor receptor (EGFR) Biomarker Activity (AID 2283057). To be noted: primary human foreskin fibroblasts; actives raise or lower the signal. A digest of the protocol: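 Primary human foreskin fibroblasts (hDFCGF system), sampled 24 h after dosing; EGFR quantified by ELISA. Bidirectional fit relative to DMSO baseline; SRB total-protein staining in parallel cultures for cytotoxicity.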

Read-out in assay [9]: Interleukin-8 (IL8), CXCL8 (gene 3576)
In words: BSK_hDFCGF_IL8: BioMAP Diversity Plus: hDFCGF Assay for Interleukin-8 (IL8) Biomarker Activity (AID 2283058). The note with it: primary human foreskin fibroblasts; actives raise or lower the signal. A digest of the protocol: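 IL-8 levels read by ELISA at 24 hours after dosing human skin fibroblast cultures. Parallel SRB staining assessed overt cytotoxicity, and gain or loss of signal was fitted against DMSO control.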

A short description of assay [10]: BSK_hDFCGF_Proliferation: Cell Proliferation Assessment in the BioMAP Diversity Plus: hDFCGF Assay (AID 2283059).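 Note: curves fitted for both rise and fall of signal versus DMSO baseline.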 The note with it: primary human foreskin fibroblasts. A digest of the protocol: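 This proliferation readout used SRB total-protein staining of human foreskin fibroblasts […], normalized to DMSO with bidirectional curve fitting.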
Read-out in assay [11]: Macrophage colony-stimulating factor (MCSF), CSF1 (gene 1435)
In words: BSK_hDFCGF_MCSF: BioMAP Diversity Plus: hDFCGF Assay for Macrophage colony-stimulating factor (MCSF) Biomarker Activity (AID 2283060). The note with it: primary human foreskin fibroblasts; actives raise or lower the signal. The procedure, abridged:
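M-CSF levels read by ELISA at 24 h post-dosing in human skin fibroblasts. Parallel cultures stained with SRB assessed cytotoxicity at the same time point; response fitted in both directions against the DMSO baseline.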

The nature of assay [12]: BSK_hDFCGF_SRB: Viability Assessment in the BioMAP Diversity Plus: hDFCGF Assay (AID 2283061).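 Note: cells exposed to compound for 24 h before the read.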 The note with it: primary human foreskin fibroblasts. The procedure, abridged:
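Viability was read as total protein: after 10% TCA fixation, wells were stained with 0.1% sulforhodamine B and read at 560 nm. Primary human foreskin fibroblasts were dosed for 24 h, with bidirectional fitting versus DMSO.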

Read-out in assay [13]: TIMP metallopeptidase inhibitor 1 (TIMP1), TIMP1 (gene 7076)
In words: BSK_hDFCGF_TIMP1: BioMAP Diversity Plus: hDFCGF Assay for TIMP metallopeptidase inhibitor 1 (TIMP1) Biomarker Activity (AID 2283062). The note with it: primary human foreskin fibroblasts; actives raise or lower the signal. The procedure, abridged:
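TIMP-1 measured by ELISA 24 h after chemical dosing of primary human skin fibroblasts, with gain or loss fitted relative to DMSO. Parallel SRB staining (560 nm) monitored overt cytotoxicity.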

Read-out in assay [14]: Monokine induced gamma interferon (MIG), CXCL9 (gene 4283)
In words: BSK_hDFCGF_MIG: BioMAP Diversity Plus: hDFCGF Assay for Monokine induced gamma interferon (MIG) Biomarker Activity (AID 2283063). To be noted: primary human foreskin fibroblasts; actives raise or lower the signal. The procedure, abridged: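 Human primary foreskin fibroblasts in the hDFCGF system, exposed to test chemical for 24 h; MIG measured by ELISA. Bidirectional curve fitting against DMSO negative control as activity baseline.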

Read-out in assay [15]: Matrix Metallopeptidase 1 (MMP1), MMP1 (gene 4312)
Briefly: BSK_hDFCGF_MMP1: BioMAP Diversity Plus: hDFCGF Assay for Matrix Metallopeptidase 1 (MMP1) Biomarker Activity (AID 2283064). The note with it: primary human foreskin fibroblasts; actives raise or lower the signal. The procedure, abridged:
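Primary human foreskin fibroblasts in the hDFCGF system were dosed with test chemical, and MMP1 was measured by ELISA 24 h later. Values come from bidirectional curve fitting against the DMSO baseline.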

Read-out in assay [16]: Plasminogen activator inhibitor-1 (PAI1), SERPINE1 (gene 5054)
In words: BSK_hDFCGF_PAI1: BioMAP Diversity Plus: hDFCGF Assay for Plasminogen activator inhibitor-1 (PAI1) Biomarker Activity (AID 2283066). To be noted: primary human foreskin fibroblasts; actives raise or lower the signal. A digest of the protocol:
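Human foreskin fibroblast primary cells, 24 h chemical exposure; PAI-1 measured by ELISA. Bidirectional fitting relative to DMSO; parallel cultures stained with SRB for total protein to flag overt cytotoxicity.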

Read-out in assay [17]: Interferon-gamma inducible Protein 10 (IP10), CXCL10 (gene 3627)
Briefly: BSK_KF3CT_IP10: BioMAP Diversity Plus: KF3CT Assay for Interferon-gamma inducible Protein 10 (IP10) Biomarker Activity (AID 2283068). To be noted: primary human keratinocytes with fibroblasts; actives raise or lower the signal. The procedure, abridged: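 Signal is secreted/surface IP-10 by ELISA in a human primary skin co-culture of keratinocytes and foreskin fibroblasts, taken 24 h post-dosing; DMSO served as negative control.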

Assay [18] in a line: BSK_KF3CT_SRB: Viability Assessment in the BioMAP Diversity Plus: KF3CT Assay (AID 2283069).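 Note: total protein by sulforhodamine B staining as a cytotoxicity measure; read 24 h after compound addition; fitted for both signal gain and loss against DMSO baseline.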 To be noted: primary human keratinocytes with fibroblasts. The procedure, abridged: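 Human primary keratinocyte plus foreskin fibroblast co-culture exposed to chemicals for 24 h. Total protein measured by 0.1% sulforhodamine B staining after 10% TCA fixation, read at 560 nm; bidirectional fitting versus DMSO baseline.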

Read-out in assay [19]: Intercellular Adhesion Molecule 1 (ICAM1), ICAM1 (gene 3383)
In words: BSK_KF3CT_ICAM1: BioMAP Diversity Plus: KF3CT Assay for Intercellular Adhesion Molecule 1 (ICAM1) Biomarker Activity (AID 2283067). The note with it: primary human keratinocytes with fibroblasts; actives raise or lower the signal. A digest of the protocol:
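Cell-surface ICAM-1 was measured by ELISA 24 h after dosing primary human skin keratinocytes co-cultured with fibroblasts. Parallel SRB staining tracked overt cytotoxicity. Gain or loss of signal was fitted relative to DMSO.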

With `C=C(C)C(N)=O`, the outcome in assay [1], in assay [2], in assay [3], in assay [4], in assay [5] and in assay [6] was inactive. The outcome in assay [7], in assay [8], in assay [9], in assay [10], in [11] and in [12] was inactive. The outcome in [13], in assay [14], in assay [15], in assay [16], in assay [17] and in [18] was inactive.
By AC50 is commonly meant the concentration giving half of the maximal activity seen. As for `CC(=O)OC(C)(C)C1CC=C(C)CC1` (stereo not given), the concentration at half-maximal activity (AC50) in [1] was 28.6 µM (active); in assay [5], 31.7 µM (active); in assay [6], 34.8 µM (active); in assay [10], 18.5 µM (active); in assay [12] it was 36.7 µM (active); in assay [16], 23.6 µM (active). The outcome in assay [2], in [3], in [4], in assay [7], in assay [8] and in assay [9] was inactive. In addition, the result in assay [11], in [13], in [14], in assay [15], in assay [19] and in assay [17] was inactive. For the same compound, the result in assay [18] was inactive.
On to `CC/C(=C(\c1ccccc1)c1ccc(OCCN(C)C)cc1)c1ccccc1`, for which the AC50 in assay [1] is 27.2 µM (active) and 16.9 µM (active); in [2], 4.85 µM (active); in assay [3], 13.7 µM (active); in assay [4], 8.93 µM (active) and 7.96 µM (active); in [5] it was 25.9 µM (active) and 14.2 µM (active); in assay [6], 29 µM (active) and 16.1 µM (active). Besides, the half-maximal activity concentration (AC50) was 9.76 µM (active) and 7.96 µM (active) in assay [7]; 9.19 µM (active) and 7.91 µM (active) in assay [9]; 5.05 µM (active) and 314 nM (active) in assay [10]; 7.77 µM (active) and 7.23 µM (active) in [11]; 6.75 µM (active) and 6.55 µM (active) in assay [12]; 8.65 µM (active) and 11.5 µM (active) in [13]. For the same compound, the AC50 in [14] was 9.37 µM (active) and 11 µM (active); in [15] it was 10.1 µM (active) and 11.1 µM (active); in assay [16], 7.69 µM (active) and 7.18 µM (active); in [19] it was 9.03 µM (active) and 8.65 µM (active); in assay [17] it was 10.1 µM (active) and 7.37 µM (active); in assay [18] it was 6.49 µM (active) and 9.44 µM (active). The outcome in assay [2], in assay [3] and in assay [8] was inactive.
For `O=C(O)C(F)(F)C(F)(F)C(F)(F)C(F)(F)C(F)(F)C(F)(F)C(F)(F)C(F)F`, the result in assay [1], in assay [2], in [3], in [4], in assay [5] and in assay [6] was inactive. Further, the result in [7], in assay [8], in assay [9], in assay [10], in assay [11] and in assay [13] was inactive. In addition, the outcome in assay [14], in assay [15], in assay [16], in assay [17] and in assay [18] was inactive. Moreover, the AC50 in assay [7] is 10.7 µM (active); in assay [12], 20.1 µM (active) and 15.8 µM (active).
With `CC(C)(C)c1cccc(O)c1`, the outcome in assay [1], in assay [2], in [3], in assay [4], in assay [5] and in assay [6] was inactive. For the same compound, the outcome in assay [7], in assay [8], in [9], in [10], in assay [11] and in assay [12] was inactive. Also, the outcome in [13], in assay [14], in assay [15], in assay [16], in assay [17] and in [18] was inactive.

The values above are taken from PubChem BioAssay (EPA / NIEHS).
